Measurements from ChEMBL document CHEMBL1961873, “Compounds: GSK PKIS; Assays: Nanosyn kinase panel” (2012).

How the values were obtained:
[1] = target: Sphingosine kinase 1 (Homo sapiens) (UniProt Q9NYA1); conditions: at 1 µM;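 note: mean SPHK1 inhibition value reported from the GSK PKIS kinase panel screen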
[2] = target: T1, Sphingosine kinase 2 (Homo sapiens) (UniProt Q9NRA0); conditions: at 0.1 µM
T1 sequence (whole entry): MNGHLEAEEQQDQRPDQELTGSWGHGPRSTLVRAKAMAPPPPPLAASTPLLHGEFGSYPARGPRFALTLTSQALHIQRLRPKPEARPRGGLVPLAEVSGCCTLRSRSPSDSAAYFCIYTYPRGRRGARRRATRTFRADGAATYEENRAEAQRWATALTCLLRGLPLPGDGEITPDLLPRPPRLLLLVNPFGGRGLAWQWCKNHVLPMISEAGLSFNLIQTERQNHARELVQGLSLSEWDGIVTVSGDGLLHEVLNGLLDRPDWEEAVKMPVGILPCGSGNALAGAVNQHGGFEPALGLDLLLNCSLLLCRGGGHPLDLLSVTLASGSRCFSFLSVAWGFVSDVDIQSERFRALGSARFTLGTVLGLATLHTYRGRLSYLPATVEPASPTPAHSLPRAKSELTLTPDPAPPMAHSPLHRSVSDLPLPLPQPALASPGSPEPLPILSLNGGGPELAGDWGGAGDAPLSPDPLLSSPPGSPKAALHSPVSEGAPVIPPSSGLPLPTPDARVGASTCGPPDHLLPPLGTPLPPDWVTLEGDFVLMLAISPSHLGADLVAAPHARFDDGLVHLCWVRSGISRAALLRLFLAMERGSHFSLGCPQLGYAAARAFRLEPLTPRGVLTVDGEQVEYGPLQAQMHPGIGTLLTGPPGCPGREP

[3] = target: T1, Sphingosine kinase 2 (Homo sapiens); conditions: at 1 µM
[4] = target: Casein kinase II subunit alpha (Homo sapiens) (UniProt P68400); conditions: at 0.1 µM
Chain of Casein kinase II subunit alpha (Homo sapiens) (P68400 whole entry, looked up): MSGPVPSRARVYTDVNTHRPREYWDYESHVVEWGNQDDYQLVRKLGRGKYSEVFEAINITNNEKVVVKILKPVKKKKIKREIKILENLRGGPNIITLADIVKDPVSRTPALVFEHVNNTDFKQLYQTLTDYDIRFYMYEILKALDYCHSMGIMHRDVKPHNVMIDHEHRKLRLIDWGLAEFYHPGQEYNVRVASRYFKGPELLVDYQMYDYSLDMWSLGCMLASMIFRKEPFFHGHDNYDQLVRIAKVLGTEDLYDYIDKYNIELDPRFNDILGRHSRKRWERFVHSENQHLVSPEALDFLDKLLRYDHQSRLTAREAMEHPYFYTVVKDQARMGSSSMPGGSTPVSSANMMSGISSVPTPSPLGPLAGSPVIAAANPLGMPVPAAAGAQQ

[5] = target: Casein kinase II subunit alpha (Homo sapiens) (UniProt P68400); conditions: at 1 µM
[6] = target: T2, Inhibitor of nuclear factor kappa-B kinase subunit alpha (Homo sapiens) (UniProt O15111); conditions: at 0.1 µM
T2 sequence (whole entry): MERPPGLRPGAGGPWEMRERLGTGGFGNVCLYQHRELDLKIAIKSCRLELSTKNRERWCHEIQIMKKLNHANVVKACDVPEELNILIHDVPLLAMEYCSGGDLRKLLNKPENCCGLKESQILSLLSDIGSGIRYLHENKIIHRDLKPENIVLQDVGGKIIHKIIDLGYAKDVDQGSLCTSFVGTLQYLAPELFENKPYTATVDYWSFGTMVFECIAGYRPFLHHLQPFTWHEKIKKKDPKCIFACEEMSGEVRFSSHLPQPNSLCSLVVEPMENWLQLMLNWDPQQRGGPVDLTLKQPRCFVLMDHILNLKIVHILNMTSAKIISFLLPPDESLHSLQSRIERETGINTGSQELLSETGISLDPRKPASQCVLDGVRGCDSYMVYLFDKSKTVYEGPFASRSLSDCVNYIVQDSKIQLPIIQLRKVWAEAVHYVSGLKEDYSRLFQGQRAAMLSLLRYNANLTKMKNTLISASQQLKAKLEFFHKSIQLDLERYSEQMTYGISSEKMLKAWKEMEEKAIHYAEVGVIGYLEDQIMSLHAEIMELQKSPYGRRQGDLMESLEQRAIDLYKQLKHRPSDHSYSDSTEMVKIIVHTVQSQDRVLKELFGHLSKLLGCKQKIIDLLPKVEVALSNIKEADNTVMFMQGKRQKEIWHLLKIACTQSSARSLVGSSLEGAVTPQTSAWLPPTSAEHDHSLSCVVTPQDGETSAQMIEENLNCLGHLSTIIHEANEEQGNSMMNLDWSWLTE

[7] = target: T2, Inhibitor of nuclear factor kappa-B kinase subunit alpha (Homo sapiens); conditions: at 1 µM
[8] = target: T3, Inhibitor of nuclear factor kappa-B kinase subunit beta (Homo sapiens) (UniProt O14920); conditions: at 0.1 µM
T3 sequence (whole entry): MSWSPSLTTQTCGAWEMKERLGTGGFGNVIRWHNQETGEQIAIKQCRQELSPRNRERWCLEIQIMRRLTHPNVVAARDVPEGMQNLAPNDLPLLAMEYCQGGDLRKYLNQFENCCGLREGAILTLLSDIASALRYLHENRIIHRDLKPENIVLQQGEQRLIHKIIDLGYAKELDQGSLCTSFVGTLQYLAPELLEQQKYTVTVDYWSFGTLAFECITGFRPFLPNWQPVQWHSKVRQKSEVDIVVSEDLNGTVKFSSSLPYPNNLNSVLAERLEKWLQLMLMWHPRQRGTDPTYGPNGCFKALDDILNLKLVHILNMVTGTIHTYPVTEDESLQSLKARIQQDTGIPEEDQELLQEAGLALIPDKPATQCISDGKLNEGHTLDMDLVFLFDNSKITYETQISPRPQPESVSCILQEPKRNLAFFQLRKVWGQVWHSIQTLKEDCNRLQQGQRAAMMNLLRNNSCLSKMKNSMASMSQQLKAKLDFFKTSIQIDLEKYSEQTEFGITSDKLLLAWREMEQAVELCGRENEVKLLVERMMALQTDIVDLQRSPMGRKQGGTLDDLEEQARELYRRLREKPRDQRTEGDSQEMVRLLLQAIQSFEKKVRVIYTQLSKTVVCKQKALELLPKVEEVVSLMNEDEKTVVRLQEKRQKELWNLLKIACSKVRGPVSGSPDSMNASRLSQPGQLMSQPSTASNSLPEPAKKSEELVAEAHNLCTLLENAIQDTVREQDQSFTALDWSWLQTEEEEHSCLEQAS

[9] = target: T3, Inhibitor of nuclear factor kappa-B kinase subunit beta (Homo sapiens); conditions: at 1 µM
[10] = target: T4, Inhibitor of nuclear factor kappa-B kinase subunit epsilon (Homo sapiens) (UniProt Q14164); conditions: at 0.1 µM
T4 sequence (whole entry): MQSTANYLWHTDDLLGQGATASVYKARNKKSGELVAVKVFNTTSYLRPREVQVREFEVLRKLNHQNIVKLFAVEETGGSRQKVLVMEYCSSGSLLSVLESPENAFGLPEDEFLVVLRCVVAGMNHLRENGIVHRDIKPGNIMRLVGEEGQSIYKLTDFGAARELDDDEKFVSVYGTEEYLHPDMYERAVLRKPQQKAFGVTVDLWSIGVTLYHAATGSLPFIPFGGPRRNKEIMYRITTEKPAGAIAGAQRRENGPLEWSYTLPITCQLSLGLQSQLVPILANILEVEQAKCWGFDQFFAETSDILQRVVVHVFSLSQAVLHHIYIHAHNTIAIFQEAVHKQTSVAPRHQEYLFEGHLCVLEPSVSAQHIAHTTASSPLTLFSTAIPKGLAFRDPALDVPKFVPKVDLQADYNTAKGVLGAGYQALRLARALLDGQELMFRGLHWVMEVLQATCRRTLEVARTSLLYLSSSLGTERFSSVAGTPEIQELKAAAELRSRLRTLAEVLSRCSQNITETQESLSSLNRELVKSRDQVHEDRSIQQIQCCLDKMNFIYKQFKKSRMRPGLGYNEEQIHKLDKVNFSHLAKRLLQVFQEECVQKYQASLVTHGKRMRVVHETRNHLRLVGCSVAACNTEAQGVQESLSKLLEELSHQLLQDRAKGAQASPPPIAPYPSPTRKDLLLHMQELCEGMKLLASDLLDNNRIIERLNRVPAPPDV

[11] = target: T4, Inhibitor of nuclear factor kappa-B kinase subunit epsilon (Homo sapiens); conditions: at 1 µM
[12] = target: T5, Serine/threonine-protein kinase Nek1 (Homo sapiens) (UniProt Q96PY6); conditions: at 0.1 µM
T5 sequence (whole entry): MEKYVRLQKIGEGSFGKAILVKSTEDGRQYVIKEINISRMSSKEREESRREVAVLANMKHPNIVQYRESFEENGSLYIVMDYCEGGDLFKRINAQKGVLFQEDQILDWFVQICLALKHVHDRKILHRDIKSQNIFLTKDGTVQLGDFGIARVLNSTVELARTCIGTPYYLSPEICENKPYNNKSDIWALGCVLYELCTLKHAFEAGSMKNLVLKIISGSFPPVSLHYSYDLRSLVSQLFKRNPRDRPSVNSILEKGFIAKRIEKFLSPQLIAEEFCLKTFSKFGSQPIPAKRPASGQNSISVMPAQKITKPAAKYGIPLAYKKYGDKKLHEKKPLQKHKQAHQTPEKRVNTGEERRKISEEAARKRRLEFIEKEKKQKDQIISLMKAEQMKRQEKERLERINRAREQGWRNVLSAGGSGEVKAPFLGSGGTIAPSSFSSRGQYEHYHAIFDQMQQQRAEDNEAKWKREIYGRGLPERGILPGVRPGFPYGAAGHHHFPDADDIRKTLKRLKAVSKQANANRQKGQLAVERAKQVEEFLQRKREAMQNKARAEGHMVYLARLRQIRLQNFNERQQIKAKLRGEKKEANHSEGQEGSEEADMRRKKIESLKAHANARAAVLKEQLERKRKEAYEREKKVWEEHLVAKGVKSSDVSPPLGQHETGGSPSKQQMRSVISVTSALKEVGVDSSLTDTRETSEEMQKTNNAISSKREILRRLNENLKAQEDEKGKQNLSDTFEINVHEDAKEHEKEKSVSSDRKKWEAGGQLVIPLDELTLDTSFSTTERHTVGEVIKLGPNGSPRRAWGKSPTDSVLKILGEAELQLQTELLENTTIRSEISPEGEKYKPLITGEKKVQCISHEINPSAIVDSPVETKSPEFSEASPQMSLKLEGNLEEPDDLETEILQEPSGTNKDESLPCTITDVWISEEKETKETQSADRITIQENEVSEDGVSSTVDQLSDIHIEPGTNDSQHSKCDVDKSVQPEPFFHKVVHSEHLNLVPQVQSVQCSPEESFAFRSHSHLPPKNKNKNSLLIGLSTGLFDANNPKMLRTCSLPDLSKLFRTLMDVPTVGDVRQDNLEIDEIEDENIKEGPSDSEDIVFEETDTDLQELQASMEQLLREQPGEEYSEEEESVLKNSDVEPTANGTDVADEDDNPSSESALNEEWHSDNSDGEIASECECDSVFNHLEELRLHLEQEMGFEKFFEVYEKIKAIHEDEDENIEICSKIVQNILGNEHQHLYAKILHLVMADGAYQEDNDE

[13] = target: T5, Serine/threonine-protein kinase Nek1 (Homo sapiens); conditions: at 1 µM
[14] = target: T6, Serine/threonine-protein kinase Nek2 (Homo sapiens) (UniProt P51955); conditions: at 0.1 µM
T6 sequence (whole entry): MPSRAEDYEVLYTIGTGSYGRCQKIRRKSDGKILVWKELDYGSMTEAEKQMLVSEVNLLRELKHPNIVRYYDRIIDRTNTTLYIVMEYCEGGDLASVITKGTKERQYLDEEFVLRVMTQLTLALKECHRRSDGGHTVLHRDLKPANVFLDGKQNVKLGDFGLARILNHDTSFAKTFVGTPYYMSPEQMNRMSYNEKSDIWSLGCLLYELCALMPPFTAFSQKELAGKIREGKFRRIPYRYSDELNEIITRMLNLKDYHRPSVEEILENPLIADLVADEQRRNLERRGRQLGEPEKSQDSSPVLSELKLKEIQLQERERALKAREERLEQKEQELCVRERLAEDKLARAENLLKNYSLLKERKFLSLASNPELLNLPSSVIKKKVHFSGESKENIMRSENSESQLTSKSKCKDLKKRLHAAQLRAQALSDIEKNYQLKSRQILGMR

[15] = target: T6, Serine/threonine-protein kinase Nek2 (Homo sapiens); conditions: at 1 µM
[16] = target: Serine/threonine-protein kinase Nek6 (Homo sapiens) (UniProt Q9HC98); conditions: at 0.1 µM
Chain of Serine/threonine-protein kinase Nek6 (Homo sapiens) (Q9HC98 whole entry): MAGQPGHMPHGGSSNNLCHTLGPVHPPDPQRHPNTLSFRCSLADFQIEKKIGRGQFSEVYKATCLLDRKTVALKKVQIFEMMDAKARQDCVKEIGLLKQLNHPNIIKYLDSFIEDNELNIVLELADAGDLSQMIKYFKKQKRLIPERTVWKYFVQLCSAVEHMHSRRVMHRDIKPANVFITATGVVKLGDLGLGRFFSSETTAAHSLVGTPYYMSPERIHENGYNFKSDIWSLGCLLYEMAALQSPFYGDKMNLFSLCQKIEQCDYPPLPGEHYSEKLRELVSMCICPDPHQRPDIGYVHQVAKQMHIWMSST

[17] = target: Serine/threonine-protein kinase Nek6 (Homo sapiens) (UniProt Q9HC98); conditions: at 1 µM
[18] = target: Serine/threonine-protein kinase Nek7 (Homo sapiens) (UniProt Q8TDX7); conditions: at 0.1 µM
Chain of Serine/threonine-protein kinase Nek7 (Homo sapiens) (Q8TDX7 whole entry, looked up): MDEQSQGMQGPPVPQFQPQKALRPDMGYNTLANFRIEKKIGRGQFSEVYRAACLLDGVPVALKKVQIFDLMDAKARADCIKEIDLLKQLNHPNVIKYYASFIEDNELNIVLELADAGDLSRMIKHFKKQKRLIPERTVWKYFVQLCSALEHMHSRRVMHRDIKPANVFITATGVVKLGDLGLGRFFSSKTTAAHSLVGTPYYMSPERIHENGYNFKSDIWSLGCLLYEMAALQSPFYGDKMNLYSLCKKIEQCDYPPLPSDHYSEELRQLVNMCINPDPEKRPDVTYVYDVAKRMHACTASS

[19] = target: Serine/threonine-protein kinase Nek7 (Homo sapiens) (UniProt Q8TDX7); conditions: at 1 µM
[20] = target: T7, Serine/threonine-protein kinase Nek9 (Homo sapiens) (UniProt Q8TD19); conditions: at 0.1 µM;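 note: reported value is the mean percent inhibition of NEK9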
T7 sequence (whole entry): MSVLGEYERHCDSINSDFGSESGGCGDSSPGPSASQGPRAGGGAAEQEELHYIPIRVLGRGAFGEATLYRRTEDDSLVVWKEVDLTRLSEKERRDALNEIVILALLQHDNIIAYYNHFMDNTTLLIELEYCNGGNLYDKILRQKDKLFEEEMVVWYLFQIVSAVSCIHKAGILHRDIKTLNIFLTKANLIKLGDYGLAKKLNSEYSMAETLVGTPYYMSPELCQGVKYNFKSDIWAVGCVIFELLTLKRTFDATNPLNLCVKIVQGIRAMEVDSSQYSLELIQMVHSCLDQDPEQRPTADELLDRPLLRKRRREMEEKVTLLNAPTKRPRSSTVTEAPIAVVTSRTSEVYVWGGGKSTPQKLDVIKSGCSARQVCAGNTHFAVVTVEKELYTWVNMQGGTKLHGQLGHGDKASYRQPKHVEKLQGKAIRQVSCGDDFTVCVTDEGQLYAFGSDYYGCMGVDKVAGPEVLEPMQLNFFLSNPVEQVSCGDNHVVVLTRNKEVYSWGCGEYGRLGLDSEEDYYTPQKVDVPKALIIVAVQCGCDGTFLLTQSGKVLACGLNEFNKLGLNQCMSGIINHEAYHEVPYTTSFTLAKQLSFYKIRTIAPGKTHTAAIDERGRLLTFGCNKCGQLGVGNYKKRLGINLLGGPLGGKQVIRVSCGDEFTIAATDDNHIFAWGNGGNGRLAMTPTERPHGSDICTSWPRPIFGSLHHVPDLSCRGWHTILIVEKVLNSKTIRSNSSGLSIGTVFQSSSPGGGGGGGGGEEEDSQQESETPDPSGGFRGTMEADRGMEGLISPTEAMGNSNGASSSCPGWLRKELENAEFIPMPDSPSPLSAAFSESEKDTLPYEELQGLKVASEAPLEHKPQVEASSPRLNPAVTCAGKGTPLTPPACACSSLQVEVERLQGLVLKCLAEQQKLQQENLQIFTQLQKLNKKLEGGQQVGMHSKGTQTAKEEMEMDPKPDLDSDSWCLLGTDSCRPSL

Chain of Sphingosine kinase 1 (Homo sapiens) (Q9NYA1 whole entry): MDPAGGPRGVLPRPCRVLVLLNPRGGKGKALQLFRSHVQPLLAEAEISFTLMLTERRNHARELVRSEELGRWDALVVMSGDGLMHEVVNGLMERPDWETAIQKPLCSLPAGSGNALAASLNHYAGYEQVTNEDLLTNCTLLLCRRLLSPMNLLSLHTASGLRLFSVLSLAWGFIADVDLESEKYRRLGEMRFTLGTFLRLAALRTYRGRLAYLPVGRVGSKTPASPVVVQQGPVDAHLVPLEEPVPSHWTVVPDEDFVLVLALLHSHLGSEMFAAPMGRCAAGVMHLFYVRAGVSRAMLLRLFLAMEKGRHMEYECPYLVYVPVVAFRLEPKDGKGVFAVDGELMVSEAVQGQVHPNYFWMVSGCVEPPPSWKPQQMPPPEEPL

SMILES: NS(=O)(=O)c1ccc(N/N=C2\C(=O)Nc3ccc(C(=O)NCCCn4ccnc4)cc32)cc1
- inhibition [1]: -2.65%
- inhibition [2]: 0.75%
- inhibition [3]: -2.51%
- inhibition [4]: 6.89%
- inhibition [5]: 21%
- inhibition [6]: 2.62%
- inhibition [7]: 0.02%
- inhibition [8]: 12.3%
- inhibition [9]: 14.7%
- inhibition [10]: 10.8%
- inhibition [11]: 26.6%
- inhibition [12]: 2.1%
- inhibition [13]: 4.83%
- inhibition [14]: 4.5%
- inhibition [15]: 5.08%
- inhibition [16]: 2.7%
- inhibition [17]: 3.62%
- inhibition [18]: 6.31%
- inhibition [19]: 5.01%
- inhibition [20]: 9.43%
